# MITF primary: blocks human microphthalmia-associated transcription factor | AID 1259374 | hit rate 0.91% among 650,000 | O75030 | inhibition, % at 2.6 µM | AlphaScreen MITF homodimerization, bead proximity signal; in the data active means inhibition above about 50%
# FBW7 act: activators of human E3 ligase FBW7; Q969H0; AlphaScreen FBW7–phospho-cyclin E peptide binding, activator screen; normalized activity (activation), % at 26.1 µM; hit rate 0.13% among 650,000; AID 1259310; in the data active means normalized activity above about 1.9%;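 further: purified mutant Fbw7 with reduced substrate affinity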
# Target sequence (Q969H0 whole entry, looked up): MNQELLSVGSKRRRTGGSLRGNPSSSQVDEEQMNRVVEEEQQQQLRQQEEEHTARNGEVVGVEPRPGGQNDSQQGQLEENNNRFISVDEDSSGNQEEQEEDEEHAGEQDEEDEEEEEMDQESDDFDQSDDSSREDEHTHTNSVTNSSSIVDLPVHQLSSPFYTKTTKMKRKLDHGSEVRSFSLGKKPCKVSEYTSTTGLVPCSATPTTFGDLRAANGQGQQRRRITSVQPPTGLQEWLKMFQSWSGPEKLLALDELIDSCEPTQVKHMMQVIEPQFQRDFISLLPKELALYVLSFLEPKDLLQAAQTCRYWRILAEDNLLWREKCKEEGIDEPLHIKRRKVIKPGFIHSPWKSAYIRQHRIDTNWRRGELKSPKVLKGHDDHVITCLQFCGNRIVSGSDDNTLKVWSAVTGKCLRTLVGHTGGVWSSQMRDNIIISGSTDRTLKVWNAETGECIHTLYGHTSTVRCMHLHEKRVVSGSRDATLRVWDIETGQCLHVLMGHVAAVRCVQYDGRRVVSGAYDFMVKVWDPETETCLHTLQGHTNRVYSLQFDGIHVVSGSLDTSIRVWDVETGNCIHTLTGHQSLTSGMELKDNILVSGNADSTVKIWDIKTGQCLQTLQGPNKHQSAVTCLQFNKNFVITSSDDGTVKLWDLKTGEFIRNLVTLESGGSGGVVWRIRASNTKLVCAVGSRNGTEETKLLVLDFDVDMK
# GPR151 ag: activates the human receptor GPR151; Q8TDV0; PathHunter beta-arrestin GPR151 cells, luminescence; activation, % at 11.2 µM; hit rate 1% among 650,000; AID 1508602; in the data active means activation above about 4.9%
# TEAD-YAP block: TEAD-YAP interaction inhibition | HEK-TIYL cells, TEAD-Gal4/YAP UAS-luciferase luminescence | inhibition, % at 9.12 µM | hit rate 1.4% among 640,000; in the data active means inhibition above about 32%
# Numbers stand for hits; - = inactive; ! = not active in a repeat. Most compounds without a hit are left out; they make up all but 3.4% or so of the library.
SMILES,MITF primary,FBW7 act,GPR151 ag,TEAD-YAP block
C=CCn1c(NCCc2ccccc2)nc2c1c(=O)n(C)c(=O)n2C,-,-,-,36.8
Oc1ccc2nc(-c3ccccc3)oc2c1,-,-,-,70
O=C(CN1CCC(NC(=O)c2ccco2)CC1)Nc1ccccc1F,-,-,-,-
CC1C(=O)NN=C1C(=O)N/N=C\C=C\c1ccccc1 (configuration not stated),-,-,-,-
O=C(O)c1ccc2c(c1)C(=O)N(c1ccc(Cl)c(NC(=O)c3cccs3)c1)C2=O,-,-,-,-
COc1ccc(-c2c(C)nn3c(NCCCN(C)C)cc(C)nc23)cc1,-,3.4,-,-
CCOCCOC(=O)C1=C(C)NC2=C(C(=O)CC(c3ccc(Cl)cc3)C2)C1c1ccc([N+](=O)[O-])cc1 (configuration not stated),-,-,-,-
O=C(Nc1noc2ccccc12)c1ccco1,-,-,-,-
CC(NC(=O)C1CC1)C(c1cccs1)N1CCN(c2ccccc2F)CC1 (configuration not stated),-,-,-,-
COc1ccccc1C1CN(CC(=O)N(C)C(C)c2nccs2)Cc2ccccc2O1 (configuration not stated),-,-,-,-
O=C(Nc1cc(C(F)(F)F)ccc1Cl)c1cc(S(=O)(=O)N2CCN(c3ccccc3)CC2)ccc1F,-,-,-,-
COc1ccc(OCCOc2ccc(/C=C3/C(=N)N4N=C(Cc5ccccc5)SC4=NC3=O)cc2OC)cc1,-,-,-,-
CCCC(=O)Nc1sc2c(c1C(N)=O)CCN(C(=O)OCC)C2,-,-,-,51
Cc1ccc(Oc2ccc(S(=O)(=O)N3CCOCC3)cc2C(N)=O)c(-n2nc3ccccc3n2)c1,-,-,-,41
Cc1nc2nc(-c3ccc(Cl)cc3Cl)nn2c(C)c1CCC(=O)O,-,-,-,80
O=C(NC1CCCCC1)c1ccc2c(=O)n(-c3ccccc3)c(SCc3cccc([N+](=O)[O-])c3)nc2c1,-,-,-,-
COc1ccc(S(=O)(=O)N(Cc2ccccc2)c2ccccc2C(=O)NCc2ccncc2)cc1,-,-,-,56
COc1ccc(-c2nnc(SCC(=O)OCC(=O)Nc3ccccc3C#N)o2)cc1,-,-,-,67
COc1ccc(-c2cc3nc(C)c(CCC(=O)O)c(C)n3n2)c(OC)c1,-,-,-,38.6
O=C(Cc1ccccc1)NC(c1ccccc1)c1ccc2cccnc2c1O (configuration not stated),-,-,-,58
CCOC(=O)COc1ccc(C2NC(=O)NC(C)=C2C(=O)OC)cc1 (configuration not stated),-,-,-,-
COc1ccc(-c2nnc3n2N=C(c2ccc(O)c(O)c2)CS3)cc1,-,-,-,50
CCc1ccc(/C=N/NC(=O)c2nnn(-c3nonc3N)c2C)cc1,-,-,-,-
O=C1C(Cc2c[nH]c3ccccc23)N=C2c3ccccc3N=C(SCc3ccc([N+](=O)[O-])cc3)N12 (configuration not stated),-,-,-,-
CCC(C)NC(=O)C(=O)NC1CCCCC1 (configuration not stated),-,-,-,-
Cc1ccc(N=C2S/C(=C\c3ccc(N(C)C)c(Br)c3)C(=O)N2C2CCCCC2)cc1C,-,-,-,-
CCOc1cccc(C(=O)Nc2ccc3ccccc3c2)c1,-,-,-,58
COC(=O)C1=CN(C2CC2)C=C(C(=O)OC)C1c1cccc(O)c1,-,-,-,-
COc1ccc(OC)c(NC(=O)C(=S)N2CCOCC2)c1,-,-,-,-

# Source: PubChem BioAssay
